From PubChem
Mdm2-MdmX inh: inhibitors of human Mdm2-MdmX association, primary screen, cell-based, luminescence, split luciferase, SaOS-2, uHTS; inhibition, % at 8 µM; SaOS-2 split-luciferase Mdm2/MdmX complementation; 3% of 330,000 active; AID 485346, 2010;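 active means inhibition of at least 50% at 8 µM in the primary screen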
Target sequence (O15151 whole entry, looked up): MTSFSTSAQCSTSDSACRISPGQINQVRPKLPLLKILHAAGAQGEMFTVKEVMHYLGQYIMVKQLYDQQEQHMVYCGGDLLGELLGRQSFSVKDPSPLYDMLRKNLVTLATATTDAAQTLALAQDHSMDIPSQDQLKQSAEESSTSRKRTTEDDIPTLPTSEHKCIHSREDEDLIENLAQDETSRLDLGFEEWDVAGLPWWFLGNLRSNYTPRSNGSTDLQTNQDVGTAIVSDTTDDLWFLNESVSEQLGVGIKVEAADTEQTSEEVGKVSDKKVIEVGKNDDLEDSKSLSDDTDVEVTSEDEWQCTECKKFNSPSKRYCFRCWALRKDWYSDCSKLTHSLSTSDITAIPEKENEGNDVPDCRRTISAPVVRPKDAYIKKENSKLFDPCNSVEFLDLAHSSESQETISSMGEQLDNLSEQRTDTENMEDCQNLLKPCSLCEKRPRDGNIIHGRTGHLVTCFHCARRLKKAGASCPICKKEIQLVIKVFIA
Target sequence (Q00987 whole entry, looked up): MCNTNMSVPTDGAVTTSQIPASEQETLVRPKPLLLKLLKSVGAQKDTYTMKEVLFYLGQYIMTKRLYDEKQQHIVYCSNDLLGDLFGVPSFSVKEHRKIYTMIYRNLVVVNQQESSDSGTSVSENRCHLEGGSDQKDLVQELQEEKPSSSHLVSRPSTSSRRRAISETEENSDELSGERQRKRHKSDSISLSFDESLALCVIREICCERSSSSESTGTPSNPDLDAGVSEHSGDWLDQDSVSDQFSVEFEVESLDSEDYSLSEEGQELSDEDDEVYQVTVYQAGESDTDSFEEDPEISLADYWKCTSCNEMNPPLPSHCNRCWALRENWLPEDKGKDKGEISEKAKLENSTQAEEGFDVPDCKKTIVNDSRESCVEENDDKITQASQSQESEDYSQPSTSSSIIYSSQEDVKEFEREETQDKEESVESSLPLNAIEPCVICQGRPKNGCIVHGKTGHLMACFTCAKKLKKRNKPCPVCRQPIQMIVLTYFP
Calb FLC: C. albicans growth inhibition with fluconazole, primary screen, CaCi-2 strain, Alamar Blue fluorescence; C. albicans CaCi-2 (fluconazole-resistant clinical isolate) + fluconazole, 48 h; growth inhibition, % (test concentration not listed); 0.57% of 300,000 active; AID 1979, 2009;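 active means growth inhibition above about 58% in most replicates, limit read from the data, passing the limit was not always enough; inconclusive means exactly half the replicates above a set limit; inactive means most replicates below a set limit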;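 further: all wells also contain fluconazole at 8 µg/ml as a sub-toxic cotreatment; 0% = median of DMSO wells and 100% = median of geldanamycin control wells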
MPTP inh: mitochondrial permeability transition pore inhibitors, primary screen, biochemical, isolated mouse mitochondria, absorbance; Ca2+ swelling absorbance, 30 min; inhibition, % at 10 µM; AID 602449, 2012; 1.4% of 360,000 active;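 active means inhibition of 50% or more, scaled per plate between neutral and stimulator controls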;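 further: 0% = DMSO wells given calcium and 100% = 1 mM EGTA wells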
Beta apoptosis: inhibitors of cytokine-induced beta cell apoptosis, primary screen, luminescence; AID 435005, 2010; INS-1E cytokine-induced death, ATP luminescence, 48 h; percent of positive-control rescue, neutral wells zero; 0.8% of 300,000 active; protection from apoptosis, % (concentration not given with the values);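 active means Every replicate reaches about 75%, or at least half do and their mean reaches it too, limit read from the data; inconclusive means At least half of replicates reach the limit but their mean does not; inactive means Under half of replicates reach the limit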;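 further: 0% = cytokine-treated negative control wells and 100% = positive control rescue; higher means more ATP so stronger rescue from cytokine killing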
SKKanGAS inh: S. pyogenes SKKanGAS growth inhibitors in kanamycin, primary screen, streptokinase expression inhibitor project, SKKanGAS strain, BacTiter-Glo luminescence. 6 h. inhibition, % at 7.5 µM. 1.3% of 300,000 active. AID 1662, 2009;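 active means mean replicate score, as percent of positive control median, at least 50; inconclusive means mean below 50 but one replicate at or above 50; inactive means mean and every replicate below 50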;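 further: strain carries kanamycin resistance gene driven by streptokinase promoter and grows in 40 µg/ml kanamycin; loss of luminescence reflects streptokinase promoter inhibition or plain growth inhibition; 0% = median of DMSO wells and 100% = positive control at its reference dose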
CSC inhib: cancer stem cell viability inhibitors, primary screen, luminescence; 1.1% of 300,000 active; cancer stem cell-like cells viability; AID 2717, 2010; inhibition, % at 7.5 µM; in the data active means inhibition above about 75%; inconclusive means no clear call, values can overlap the other calls; tested in HMLE shEcad cells
Mdm2 MdmX conf: Mdm2-MdmX complex disruptors, retested hits, confirmation, luminescence, single concentration; shares compounds with Mdm2-MdmX inh; Mdm2-MdmX binding, luminescent assay; inhibition, % at 8 µM; 55% of 10,000 active; AID 489028, 2010; in the data active means inhibition above about 40%
FLuc counter: full-length luciferase signal inhibition, confirmation, counter-screen for Mdm2/MdmX interaction inhibitor project, cell-based, single concentration, SaOS-2; SaOS-2 full-length luciferase counterscreen, luminescence; 77% of 6,200 active; shares compounds with Mdm2-MdmX inh; inhibition, % at 8 µM;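 active means mean inhibition at 8 µM reaching about 37%, which flags the compound as non-specific, limit read from the data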;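 further: p53-null SaOS-2 cells with luciferase driven by a doxycycline-inducible promoter; compound on cells about two nights before reading with doxycycline added after day one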
Starred values were filed as active, the others as inactive. Rows were chosen to be rich in hits. Some 5.4% of all compounds tested hit in one or more screens of this group.

Screening COc1cc(CN2CCC(C(=O)NC(c3ccc(-c4ccccc4)cc3)c3cnccn3)CC2)cc(OC)c1 (configuration not stated) returned MPTP inh -0.8.
For O=C(O)c1ccc(Cn2nnc3sc4c(c3c2=O)CCCC4)cc1 the results were Mdm2-MdmX inh -25.8, Calb FLC 22.7, MPTP inh -1.3, Beta apoptosis -0.6, SKKanGAS inh 5.9 and CSC inhib -8.4.
Screening O=C1CCC(=O)N1CNc1ccc(Oc2ccccc2)cc1 returned Mdm2-MdmX inh -14.4, Calb FLC -43.5, MPTP inh -1.8, Beta apoptosis -3.5, SKKanGAS inh -12.4 and CSC inhib -2.7.
Cc1cc(C)nc(NS(=O)(=O)c2ccc(NC(=O)c3cccs3)cc2)n1 was read as Mdm2-MdmX inh 7.6, Calb FLC 16.0, MPTP inh -1.9, Beta apoptosis -2.2, SKKanGAS inh 1.1 and CSC inhib -2.6.
`O=C(COC(=O)C1CCCCC1)NCCc1ccccc1` gave MPTP inh -0.4.
Screening CNCC(O)COc1cccc(OC)c1 (configuration not stated) returned Mdm2-MdmX inh 0.8, Calb FLC 9.3, MPTP inh 6.5, Beta apoptosis -6.7, SKKanGAS inh -2.0 and CSC inhib -4.5.
For CCN1CCc2c(sc(NC(=O)c3ccc(S(=O)(=O)N(C)c4ccccc4)cc3)c2C(=O)NC)C1 the results were Mdm2-MdmX inh 58.6*, Calb FLC -1.4, MPTP inh -0.1, Beta apoptosis 6.4, SKKanGAS inh 10.2, CSC inhib 42.1 and Mdm2 MdmX conf 32.8.
O=C(N/N=C1\CC(c2ccccc2)Oc2ccccc21)c1cccnc1 (configuration not stated) was read as Mdm2-MdmX inh 52.5*, Calb FLC 1.3, MPTP inh 1.3, Beta apoptosis 24.2, SKKanGAS inh 6.9, CSC inhib -0.4 and Mdm2 MdmX conf 30.6.
CN1CCC(=O)N([C@H](CO)c2ccccc2)CC1 was read as Mdm2-MdmX inh 25.0, Calb FLC -0.9, MPTP inh 0.0, Beta apoptosis -5.7, SKKanGAS inh -2.1 and CSC inhib -5.9.
Screening NCC12CC3CC(C1)CC(c1ccc(Br)cc1)(C3)C2 returned Mdm2-MdmX inh 71.9*, Calb FLC 48.8, MPTP inh 1.2, Beta apoptosis 7.1, SKKanGAS inh 9.1, CSC inhib 22.2 and Mdm2 MdmX conf 31.2.
Cc1nc(SCC(=O)Nc2ccc(CN3CCCC3)cc2)c2c(C)c(C)sc2n1 was read as Mdm2-MdmX inh 84.0*, MPTP inh -1.1, Beta apoptosis 15.9, Mdm2 MdmX conf 36.5 and FLuc counter 64.0*.
Screening COc1ccc(C(=O)O/N=C(\N)c2ccccc2)cc1 returned Mdm2-MdmX inh 55.0*, Calb FLC -20.5, MPTP inh 3.2, Beta apoptosis -3.0, SKKanGAS inh -2.7, CSC inhib -7.5 and Mdm2 MdmX conf 22.1.
For O=C(COC(=O)c1ccccc1)NCCCCc1ccccc1 the results were MPTP inh -0.5.
`CCn1c(CNC(=O)c2ccc(OC)c(OC)c2)nnc1SCC(=O)c1ccc(OC)cc1` gave Mdm2-MdmX inh 22.2, Calb FLC 1.3, MPTP inh 0.2, Beta apoptosis 1.0, SKKanGAS inh 3.5 and CSC inhib -11.8.
Screening CCCCCCCCCCOC(=O)Cn1c(COc2ccccc2C)[n+](C)c2ccccc21 returned Mdm2-MdmX inh 88.5*, Calb FLC inconclusive, MPTP inh 24.0, Beta apoptosis 109.6*, SKKanGAS inh 82.9*, CSC inhib 106.3*, Mdm2 MdmX conf 69.2* and FLuc counter 16.9.
For Cc1cc(C(=O)COC(=O)c2cccc(NS(C)(=O)=O)c2)c(C)n1CC1CCCO1 (configuration not stated) the results were Mdm2-MdmX inh 70.4*, MPTP inh 4.0, Beta apoptosis -1.1, CSC inhib -26.4, Mdm2 MdmX conf 74.0* and FLuc counter 97.1*.
Screening O=C(Cn1ncn2c(cc3ccccc32)c1=O)NCCCc1ccccc1 returned Mdm2-MdmX inh 14.4, Calb FLC -4.0, MPTP inh -1.5, Beta apoptosis -1.4, SKKanGAS inh -5.9 and CSC inhib -1.3.
For COc1cc2c(cc1OC)CN(C(C)C(=O)N1CCc3ccccc31)CC2 (configuration not stated) the results were Mdm2-MdmX inh 52.0*, MPTP inh -8.8, Beta apoptosis 2.5, SKKanGAS inh -7.3, CSC inhib -1.3, Mdm2 MdmX conf 34.4 and FLuc counter 84.1*.
`O=C(N/N=C/c1cc([N+](=O)[O-])ccc1O)c1cccc(NC(=O)c2cccc(Cl)c2)c1` gave Mdm2-MdmX inh 51.1*, Calb FLC -6.9, MPTP inh 5.5, Beta apoptosis 81.4*, SKKanGAS inh 76.5*, CSC inhib 13.8, Mdm2 MdmX conf 50.1* and FLuc counter 41.1*.
`COc1ccccc1/C=C(\NC(=O)c1ccc(OC)c(OC)c1)C(=O)Nc1cc([N+](=O)[O-])ccc1C` gave Mdm2-MdmX inh 58.9*, Calb FLC 12.0, MPTP inh 2.6, Beta apoptosis 1.5, SKKanGAS inh -0.2, CSC inhib 16.7 and Mdm2 MdmX conf 7.7.
For O=S(=O)(c1ccccc1)c1nnn2c1nc(NC1CCN(Cc3ccccc3)CC1)c1cc(Cl)ccc12 the results were Mdm2-MdmX inh 100.3*, Calb FLC 49.1, MPTP inh -1.5, Beta apoptosis 20.0, SKKanGAS inh 11.9, CSC inhib 0.1, Mdm2 MdmX conf 36.5 and FLuc counter 51.5*.
`CCN1CCCC1CNC(=O)CCc1nnc(CCC2CCCCC2)o1` (configuration not stated) gave Mdm2-MdmX inh -1.8, Calb FLC 2.5, MPTP inh -1.9, SKKanGAS inh 11.2 and CSC inhib -10.4.
